Records with an inconclusive call do not appear. Calls of active or inactive are those of the source. Calls follow the shape of the dose curve; as a rule, active = well fitted inhibition curve with a large enough effect; inconclusive = small, poorly fitted or top-dose-only effect; inactive = flat fitted curve, though single readings scatter.

Sequence of Lysine-specific demethylase 5B (Homo sapiens) (Q9UGL1 whole entry, looked up): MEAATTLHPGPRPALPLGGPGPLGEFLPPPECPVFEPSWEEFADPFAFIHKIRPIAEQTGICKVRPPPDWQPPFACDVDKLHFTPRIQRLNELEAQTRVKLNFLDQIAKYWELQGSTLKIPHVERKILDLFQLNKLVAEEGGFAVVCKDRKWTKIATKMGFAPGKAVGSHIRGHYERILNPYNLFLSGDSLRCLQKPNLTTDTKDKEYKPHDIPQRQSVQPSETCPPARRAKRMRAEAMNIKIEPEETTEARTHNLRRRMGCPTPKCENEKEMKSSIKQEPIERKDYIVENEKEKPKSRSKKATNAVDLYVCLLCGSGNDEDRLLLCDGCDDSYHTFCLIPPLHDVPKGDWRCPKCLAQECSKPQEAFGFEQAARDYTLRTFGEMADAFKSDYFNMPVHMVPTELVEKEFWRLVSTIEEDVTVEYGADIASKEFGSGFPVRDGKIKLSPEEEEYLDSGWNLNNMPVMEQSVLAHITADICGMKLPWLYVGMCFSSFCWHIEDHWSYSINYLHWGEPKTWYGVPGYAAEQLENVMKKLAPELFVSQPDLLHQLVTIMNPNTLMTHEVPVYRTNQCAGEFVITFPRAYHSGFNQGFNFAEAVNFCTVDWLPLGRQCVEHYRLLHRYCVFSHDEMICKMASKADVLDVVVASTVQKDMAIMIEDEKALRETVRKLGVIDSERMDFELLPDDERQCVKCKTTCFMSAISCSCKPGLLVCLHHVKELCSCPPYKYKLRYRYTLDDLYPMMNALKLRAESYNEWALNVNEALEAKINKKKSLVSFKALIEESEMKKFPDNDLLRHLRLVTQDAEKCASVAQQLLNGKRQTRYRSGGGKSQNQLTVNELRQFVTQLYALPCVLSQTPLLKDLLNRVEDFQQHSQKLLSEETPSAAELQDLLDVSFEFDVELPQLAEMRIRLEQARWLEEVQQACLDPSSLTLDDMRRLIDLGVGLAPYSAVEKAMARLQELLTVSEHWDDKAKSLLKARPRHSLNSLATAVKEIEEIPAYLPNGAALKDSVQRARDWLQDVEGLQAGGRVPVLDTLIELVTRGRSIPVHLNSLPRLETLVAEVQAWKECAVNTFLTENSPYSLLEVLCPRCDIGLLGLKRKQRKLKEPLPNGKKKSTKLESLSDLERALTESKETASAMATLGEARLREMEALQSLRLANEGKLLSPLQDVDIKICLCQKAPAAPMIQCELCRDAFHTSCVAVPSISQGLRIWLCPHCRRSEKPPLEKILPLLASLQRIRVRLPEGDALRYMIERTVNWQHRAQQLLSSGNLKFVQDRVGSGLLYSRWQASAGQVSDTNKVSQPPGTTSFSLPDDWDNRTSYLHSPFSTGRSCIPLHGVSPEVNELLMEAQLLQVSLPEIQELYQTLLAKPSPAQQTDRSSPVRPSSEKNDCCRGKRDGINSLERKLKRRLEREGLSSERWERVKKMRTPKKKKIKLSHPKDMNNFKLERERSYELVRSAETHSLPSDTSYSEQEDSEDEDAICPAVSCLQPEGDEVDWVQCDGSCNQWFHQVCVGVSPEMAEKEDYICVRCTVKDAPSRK

The target in this experiment is Lysine-specific demethylase 5B (Homo sapiens) (UniProt Q9UGL1). Briefly: Optimization screen for KDM5B Histone Demethylases FDH coupled qHTS against the LOPAC library (AID 1347166). The settings on record: KDM5B demethylation, FDH-coupled NADH fluorescence (FDH is formaldehyde dehydrogenase); series mostly up to 57.5 µM. The essentials:
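KDM5BDeltaAP (200nM final) in 50mM HEPES pH 7.5, 0.01% Tween-20 was preincubated with compound for 10 min at room temperature. A substrate mix of 12.5uM H3K4Me3, 25uM a-ketoglutarate, ascorbate, Fe2+, NAD+ and formaldehyde dehydrogenase was then added. NADH fluorescence (340/450 nm) was read initially and after 30 min.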
Background: qHTS replaces the single test concentration by a dilution series.
Regarding `Clc1ccc2nsnc2c1NC1=NCCN1`, the call was inactive.
With `COC(=O)Nc1nc2ccc(C(=O)c3cccs3)cc2[nH]1`, the call was inactive.
On to `CC(C)(Oc1ccc(C2CC2(Cl)Cl)cc1)C(=O)O` (configuration not stated), for which the outcome was inactive.
As for `Nc1nc2c(ncn2COC(CO)CO)c(=O)[nH]1`, the compound was called inactive.
The result for `CN1CCN(C2=Nc3cc(Cl)ccc3Nc3ccccc32)CC1` reads “inactive”.
In the case of `Cc1cc(C(C)(C)C)cc(C)c1CC1=NCCN1` it was “inactive”.
In the case of `CN(C)CCCN1c2ccccc2CCc2ccc(Cl)cc21` it was “inactive”; in that of `NC12CC3CC(CC(C3)C1)C2`, “inactive”.
As to `CN1C(C(=O)Nc2ccccn2)=C(O)c2ccccc2S1(=O)=O`, the compound was classed as inactive.
In the case of `CN1CCC(=C2c3ccccc3CC(=O)c3sccc32)CC1` it was “inactive”; in that of `CCN1CCCC1CNC(=O)c1cc(S(=O)(=O)CC)c(N)cc1OC` (configuration not stated), “inactive”.
`CN(C)CCC=C1c2ccccc2C=Cc2ccccc21`: the compound was called inactive.
The result for `CC[N+](CC)(CC)CCOc1cccc(OCC[N+](CC)(CC)CC)c1OCC[N+](CC)(CC)CC` reads “inactive”; that for `CC(C)C(=O)Nc1ccc([N+](=O)[O-])c(C(F)(F)F)c1`, “inactive”.
As for `CCc1cccc2c3c([nH]c12)C(CC)(CC(=O)O)OCC3` (configuration not stated), the compound was called inactive.
In the case of `COc1ccccc1N1CCN(CC(O)COc2cccc3ccccc23)CC1` (configuration not stated) it was “inactive”.
With `CCOC(=O)c1ncn2c1CN(C)C(=O)c1cc(F)ccc1-2`, the compound was called inactive.
Regarding `NCCc1cnc[nH]1`, the outcome was inactive.
The result for `Cn1c(=O)c2c(ncn2C)n(C)c1=O` reads “inactive”.
The result for `CN(C)c1nc(N(C)C)nc(N(C)C)n1` reads “inactive”.
On to `O=C(C1CCCCC1)N1CC(=O)N2CCc3ccccc3C2C1` (configuration not stated), for which the result was inactive.
The result for `Fc1ccc([C@@H]2CCNC[C@H]2COc2ccc3c(c2)OCO3)cc1` reads “inactive”.
In the case of `O=C1N(c2ccccc2)c2ccccc2C1(Cc1ccncc1)Cc1ccncc1` it was “inactive”.
The result for `COc1nc(C)nc(Cl)c1NC1=NCCN1` reads “inactive”; that for `CN1CCN(CCCN2c3ccccc3Sc3ccc(Cl)cc32)CC1`, “inactive”.
With `CCCCc1oc2ccccc2c1C(=O)c1cc(I)c(OCCN(CC)CC)c(I)c1`, the compound was classed as inactive.
For `CCC1(c2ccccc2)C(=O)NCNC1=O`, the result was inactive.

(Values after PubChem BioAssay (NCATS).)
